# Bioassay records: PubChem, several laboratories
# An excerpt weighted towards active compounds, which were near 3.8% of everything screened.
# PrP UTR inh: inhibition of PrP 5' UTR reporter expression. cell-based PrP 5' UTR mRNA reporter, plate reader. inhibition, % (concentration not given with the values). 340,000 tested, 0.35% active; in the data active = inhibition above about 52%; also: 0 = median of the neutral control wells
# PrPC TRFRET: inhibitors of human cell surface prion protein PrPC, primary screen, cell-based, TR-FRET | TR-FRET read-out | inhibition, % at 13.8 µM | 370,000 tested, 0.43% active | AID 720596, 2013; in the data active = inhibition above about 24%; also: 0% = median of the test wells and 100% = reference compound wells
# FBA Mtb inh: Mtb FBA enzyme inhibitors, primary screen, biochemical, fluorescence, strain H37Rv | Fructose-bisphosphate aldolase (Mycobacterium tuberculosis (strain ATCC 25618 / H37Rv)), … | purified M. tuberculosis FBA, fluorescence read-out | inhibition, % at 1 µM | 360,000 tested, 2.3% active | AID 588726, 2011; in the data active = inhibition above about 27%;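 also: 0% = vehicle and 100% = reference inhibitor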
# Target sequence (P9WQA3 whole entry, looked up): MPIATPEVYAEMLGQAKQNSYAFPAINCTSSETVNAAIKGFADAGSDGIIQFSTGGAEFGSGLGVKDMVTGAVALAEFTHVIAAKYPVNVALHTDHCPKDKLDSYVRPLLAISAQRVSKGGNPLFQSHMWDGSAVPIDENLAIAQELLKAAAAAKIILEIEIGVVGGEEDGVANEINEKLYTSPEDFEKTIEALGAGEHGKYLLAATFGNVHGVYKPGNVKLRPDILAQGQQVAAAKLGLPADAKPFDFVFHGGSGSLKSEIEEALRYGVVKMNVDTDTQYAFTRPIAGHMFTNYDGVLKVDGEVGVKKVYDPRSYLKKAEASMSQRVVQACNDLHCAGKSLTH
# Y pestis TopoI: Yersinia pestis topoisomerase I inhibitors, primary screen, biochemical, cleavage product accumulation, plate reader, single point. activity, % at 10 µM. Y. pestis Topo-I cleavage product accumulation. 360,000 tested, 0.064% active; in the data active = activity above about 50%, passing the limit was not always enough
# Mtb hypoxia inh: PubChem AID 1159583. M. tuberculosis hypoxia-regulated fluorescent reporter, fluorescence. fluorescence inhibition, % (test concentration not listed). 300,000 tested, 0.1% active; in the data active = fluorescence inhibition mostly above about 23%, no sharp cut-off; inactive = mostly below about 17%
# GDH-TPI inh: GDH-TPI coupling enzyme inhibitors, primary screen, artefact control for M. tuberculosis FBA inhibitor project, biochemical, absorbance, full deck. inhibition, % at 4.8 µM. 360,000 tested, 1.2% active. GDH-TPI coupled enzyme counterscreen, NADH absorbance. AID 588335, 2011; in the data active = inhibition above about 30%;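 also: 0% = DMSO wells and 100% = wells lacking the enzyme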
# Starred values were filed as active, the others as inactive; . = no result given; + = active, no number.
SMILES,PrP UTR inh,PrPC TRFRET,FBA Mtb inh,Y pestis TopoI,Mtb hypoxia inh,GDH-TPI inh
CCn1cc(/C=C(\NC(=O)c2ccccc2F)C(=O)NCCCn2ccnc2)c2ccccc21,9,-12,-5,-3,2,33*
Cc1ccc2[nH]c(CSc3ccccc3)cc(=O)c2c1,-21,11,1,-4,5,15
CCOC(=O)Nc1ccc2c(COC(=O)CNS(=O)(=O)c3ccc(NC(C)=O)cc3)cc(=O)oc2c1,-36,5,160*,1,13,13
N#Cc1c(SCC(=O)Nc2ccc(C(F)(F)F)cc2)sc2c(O)cc(=O)[nH]c12,-32,-6,-1,-3,14,16
COc1ccc(/C=C2\CCn3c2nc2cc(C(=O)O)ccc2c3=O)cc1OC,-2,-4,4,-8,-1,14
Cc1ccc(NC(=O)CCS(=O)(=O)c2ccccc2)cc1S(=O)(=O)N1CCCCCC1,-21,3,4,2,-9,-2
CCNC(=O)N1CCCC(C(=O)c2ccc3cc(OC)ccc3c2)C1 (stereo unspecified),5,9,16,-4,14,3
Cc1n[nH]c(C)c1NC(=O)c1cc([N+](=O)[O-])ccc1Cl,-22,-12,142*,-2,1,5
COc1cc(C(=O)NN=c2sc3ccccc3n2C)cc(OC)c1OC,.,.,.,.,1,.
CCOc1cc(/C=C2/NC(=O)N(Cc3ccccc3F)C2=O)ccc1O,-2,-21,-2,-8,.,40*
CC(=NNS(=O)(=O)c1cc(C)ccc1C)c1ccncc1,.,.,.,.,10,.
C(=NNc1nc(N2CCOCC2)nc(N2CCOCC2)n1)c1ccncc1,.,.,.,.,8,.
CCC(=O)N(C)CCc1cc2c(c(OC)c1/C=N/Nc1ccc(C(=O)O)cc1)OCO2,-19,-2,-2,5,.,51*
C=CCNC(=O)C(C#N)=Cc1cn(-c2ccccc2)nc1-c1cccs1,.,.,.,.,5,.
OCc1ccc(-c2cncc3nccn23)cc1,.,-11,+,10,.,13
C#Cc1ccc(C(=O)Nc2cc(C(N)=O)ccc2N2CCOCC2)cc1,-7,3,1,-6,4,32*
O=C(NN=Cc1ccc(Br)cc1)c1ccccc1-n1cccc1,.,.,.,.,1,.
COC(=O)C(=Nc1ccccc1)/C(C(=O)C(=O)N(C)c1ccccc1)=C(/O)c1ccc(Cl)cc1,.,.,.,.,13,.
CC(C)c1cc(NCCOCCO)n2c(nc3ccccc32)c1C#N,-21,4,+,-4,6,-1
CCOc1ccccc1NC(=O)c1cc(C(=O)c2cc(Br)ccc2O)coc1=N,-11,11,4,4,3,31*
Oc1ccc(C=NN2CCN(C3c4ccccc4-c4ccccc43)CC2)cc1O,.,.,.,.,13,.
CC(C)C(=O)N1CCN(c2nc(-c3ccc(Cl)cc3)cs2)CC1,-12,8,-4,53*,7,3
COc1ccc(/C=C2\Sc3ccc(C(=O)NCc4cccnc4)cc3N(C)C2=O)cc1OC,-21,-3,0,39,13,35*
COC(=O)[C@@]12CCCN1[C@H](c1ccc(-c3ccc(OC)cc3)c(OC)c1)[C@H]1C(=O)N(C)C(=O)[C@H]12,-8,0,-1,27,.,2
O=C1CCCCC1=CNCc1ccccc1,.,.,.,.,2,.
SMILES,PrP UTR inh,PrPC TRFRET,FBA Mtb inh,Y pestis TopoI,Mtb hypoxia inh,GDH-TPI inh
O=C(O)c1ccccc1NN=Cc1ccccc1,-89,0,5,1,3,36*
Cc1ccc2nc(C)cc(SCC(=O)NN=Cc3ccco3)c2c1,.,.,.,.,20,.
O=c1ccc2cc(O[C@@H]3O[C@@H](CO)[C@H](O)[C@@H](O)[C@@H]3O)c(O)cc2o1,-31,-5,+,6,5,6
Cc1cccc(Oc2nc(-c3ccccc3)cc(C)c2S(C)(=O)=O)c1C,-20,3,13,3,.,-9
Nc1ccc2c(C(F)(F)F)cc(C(F)(F)F)nc2n1,-27,-5,+,9,11,12
CCCCOc1ccccc1C(=O)NNC(=S)NC(=O)c1ccccc1[N+](=O)[O-],1,11,-5,1,.,31*
CCn1c(SCC(=O)NN=Cc2ccc(C)o2)nnc1-c1ccc(C)cc1,.,.,.,.,-8,.
COc1cccc(OC)c1C1=CC(=O)CC(c2ccc3c(c2)OCO3)C1 (stereo unspecified),.,.,.,.,5,.
CC(=O)Oc1ccc2cc(-c3ccccc3)c(=O)oc2c1,-19,-5,158*,-1,1,6
CN(C(=O)/C=C/c1ccco1)c1ccccc1C(=O)O,-11,0,5,-1,11,32*
CC(=O)c1cccc(N=c2scc(-c3ccc(S(=O)(=O)N4CCOCC4)cc3)n2CCO)c1,-16,24*,0,24,-1,4
COc1ccc(C=NNC(=S)Nc2ccccc2)cc1COc1ccc(F)cc1,.,.,.,.,-11,.
Cc1ccccc1S(=O)(=O)c1c(C)cc(C)n(C(C)C)c1=O,-20,-6,2,-5,0,8
CCOC(=O)c1c(-c2ccccc2)oc2ccc(OCC)cc12,-34,3,23,15,4,16
COc1ccc(Cn2c(=O)[nH]c3cc(C(=O)NC4CCCC4)ccc3c2=O)cc1,-16,-1,5,5,4,9
COC(=O)c1ccc(N=NN2CCCCCC2)cc1,-9,-4,4,3,2,32*
COc1cc(C(=O)Nc2cccc(-c3cn4cccnc4n3)c2)cc(OC)c1OC,43,-15,+,0,7,8
Cc1ccccc1C(=O)NCCCn1ccnc1,-28,-2,0,1,1,-4
COc1ccc2ccccc2c1C=NNC(=O)c1ccc(C)s1,.,.,.,.,6,.
O=C(Nc1ccccc1)Nc1ccno1,-13,6,2,4,95*,0
Cc1cccn2c(=O)c3cc(C(=O)NCC4CCCO4)c(=N)n(C4CCCCC4)c3nc12 (stereo unspecified),-11,-25,+,18,-2,7
O=C(Nc1ccc(C(=O)O)cc1)/C(=C\c1ccc2c(c1)OCO2)NC(=O)c1ccccc1Cl,.,-7,0,4,.,35*
CCCCCCc1nnc(NC(=O)OCC)s1,-14,-1,-1,-7,45*,-2
COCCNC(=O)CC(=O)NN=Cc1cccc(C(=O)OC)c1,.,.,.,.,7,.
Cc1ccccc1NCC(=O)N=Nc1c(O)[nH]c2ccc([N+](=O)[O-])cc12,-16,-28,-3,-7,6,36*
CCn1cc(/C=C(\NC(=O)c2ccc(OC)cc2)C(=O)N2CCOCC2)c2ccccc21,-4,1,3,-3,2,38*
COc1cc(OC)cc(-c2c(C#Cc3ccsc3)c3cc(-c4ccc5c(c4)OCO5)ccc3n2C)c1,-5,2,11,-1,-5,39*
